In PubChem BioAssay AID602144 (Vanderbilt Specialized Chemistry Center, 2011):
Several values for one entry are separate records, joined by “and”; a condition that tells them apart may be missing. Equal entries are not always repeated. A number with no mark means an inactive call. Activity calls are given as the source filed them. No stated cut-off is given here; in the data, active means remaining activity below about 50%; inactive means the rest.

target: Phospholipase D1 (Homo sapiens) (UniProt Q13393); assay: cellular phospholipase D1 activity inhibition – Calu-1 cells, single concentration (AID 602144); conditions: cellular PLD1 activity, hits give low values;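 further: tested at 200 nM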
Sequence (Q13393 whole entry, looked up): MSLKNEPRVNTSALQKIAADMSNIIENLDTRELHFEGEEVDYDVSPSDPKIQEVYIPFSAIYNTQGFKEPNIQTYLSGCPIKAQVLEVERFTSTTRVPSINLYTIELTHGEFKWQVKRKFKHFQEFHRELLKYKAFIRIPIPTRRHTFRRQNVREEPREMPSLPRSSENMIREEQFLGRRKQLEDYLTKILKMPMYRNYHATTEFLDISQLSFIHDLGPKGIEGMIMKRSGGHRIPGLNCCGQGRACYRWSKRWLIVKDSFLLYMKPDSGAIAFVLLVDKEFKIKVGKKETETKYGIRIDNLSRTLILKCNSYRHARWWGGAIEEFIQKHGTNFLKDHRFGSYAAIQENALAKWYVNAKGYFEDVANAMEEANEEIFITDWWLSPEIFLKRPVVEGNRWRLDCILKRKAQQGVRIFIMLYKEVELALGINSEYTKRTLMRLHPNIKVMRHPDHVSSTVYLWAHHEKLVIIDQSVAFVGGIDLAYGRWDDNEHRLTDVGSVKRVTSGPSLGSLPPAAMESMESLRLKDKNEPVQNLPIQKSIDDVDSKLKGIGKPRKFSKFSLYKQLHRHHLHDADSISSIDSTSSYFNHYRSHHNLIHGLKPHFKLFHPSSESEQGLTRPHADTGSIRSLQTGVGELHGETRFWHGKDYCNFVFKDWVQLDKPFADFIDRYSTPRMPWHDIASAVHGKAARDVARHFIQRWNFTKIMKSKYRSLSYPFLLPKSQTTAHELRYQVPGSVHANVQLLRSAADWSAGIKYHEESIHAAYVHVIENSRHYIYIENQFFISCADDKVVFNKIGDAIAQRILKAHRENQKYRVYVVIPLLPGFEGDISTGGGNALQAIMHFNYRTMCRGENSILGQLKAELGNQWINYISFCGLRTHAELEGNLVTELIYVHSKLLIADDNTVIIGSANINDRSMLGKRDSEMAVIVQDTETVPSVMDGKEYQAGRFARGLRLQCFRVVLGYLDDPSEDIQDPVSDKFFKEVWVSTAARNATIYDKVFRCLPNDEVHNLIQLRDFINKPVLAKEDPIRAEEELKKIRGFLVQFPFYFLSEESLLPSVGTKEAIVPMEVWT
Sequence (Q13393 whole entry, looked up): as above

SMILES | remaining activity
O=C(NCCN1CCC2(CC1)C(=O)NCN2c1ccccc1)c1cc(Br)c(Br)o1 | 66.9%
CC(C)[C@@H](CN1CCC2(CC1)C(=O)NCN2c1ccccc1)NC(=O)c1cnc2ccccc2c1 | 18.3% (active)
O=C(NCCN1CCC2(CC1)C(=O)NCN2c1cccc(F)c1)C1CCCCC1 | 102%
O=C(N[C@@H](Cc1ccccc1)CN1CCC2(CC1)C(=O)NCN2c1ccccc1)c1ccc(F)c(F)c1 | 75.5%
COc1cccc(C(=O)NCCN2CCC3(CC2)C(=O)NCN3c2ccccc2)n1 | 137%
COc1ccc(CC(=O)NCCN2CCC3(CC2)C(=O)NCN3c2cccc(F)c2)cc1OC | 108% and 107%
O=C(c1cnc2ccccc2c1)N1CC(N2CCC(n3c(=O)[nH]c4cc(Br)ccc43)CC2)C1 | 81.6%
CC(C)[C@@H](CN1CCC2(CC1)C(=O)NCN2c1ccccc1)NC(=O)c1ccc(F)cc1 | 41.3% (active)
O=C(NCCN1CCC2(CC1)C(=O)NCN2c1ccccc1)c1cccnn1 | 105%
O=C(NCCN1CCC2(CC1)C(=O)NCN2c1ccc(Br)cc1)c1ccc2ccccc2c1 | 92.7%
O=C(CCN1CCC2(CC1)C(=O)NCN2c1ccccc1)Nc1ccc(F)cc1 | 125%
O=C(NCCN1CCC2(CC1)C(=O)Oc1ccccc12)c1cnc2ccccc2c1 | 105%
O=C(Cc1cccs1)NCCN1CCC2(CC1)C(=O)NCN2c1cccc(F)c1 | 89.8%
O=C(NCCN1CCC2(CC1)C(=O)NCN2c1ccc(Cl)cc1)c1cnc2ccccc2c1 | 94.2%
O=C(c1ccc2ccccc2c1)N1CC(N2CCC3(CC2)C(=O)NCN3c2ccccc2)C1 | 82.4%
O=C(c1ccc(F)c(F)c1)N(CCN1CCC2(CC1)C(=O)NCN2c1cccc(F)c1)C(=O)c1ccc(F)c(F)c1 | 101%
O=C(NCCN1CCC2(CC1)C(=O)NCN2c1ccc(Cl)cc1)c1cc2cc(F)ccc2[nH]1 | 79.4%
O=C(NCCN1CCC2(CC1)C(=O)NCN2c1cccc(F)c1)c1c(F)cccc1F | 80.5%

SMILES | remaining activity
O=C(NCCN1CCC2(CC1)C(=O)NCN2c1cccc(F)c1)c1cc(C(F)(F)F)ccc1C(F)(F)F | 86.3%
O=C(NCCN1CCC2(CC1)C(=O)NCN2c1cccc(F)c1)c1ccc(F)nc1 | 117%
O=C(NCCN1CCC2(CC1)C(=O)NCN2c1ccc(Br)cc1)c1cc2cc(F)ccc2[nH]1 | 55.7%
O=C(NCCN1CCC2(CC1)C(=O)N(Cc1ccccc1)c1ccccc12)c1ccc2ccccc2c1 | 98.9%
NC1(CN2CCC3(CC2)C(=O)NCN3c2ccccc2)CCCC1 (tested in a mixture with another compound) | 85.3%
O=C(NCCN1CCC2(CC1)C(=O)NCN2c1ccc(F)c(F)c1)c1ccc2ccccc2c1 | 84.3%
C[C@@H](CN1CCC2(CC1)C(=O)NCN2c1ccccc1)NC(=O)c1ccc(F)c(F)c1 | 34.3% (active)
O=C(NCCN1CCC2(CC1)C(=O)NCN2c1cccc(F)c1)c1cccc(F)c1 | 100%
C[C@@H](CN1CCC2(CC1)C(=O)NCN2c1ccc(F)c(F)c1)NC(=O)c1ccc2ccccc2c1 | 25.7% (active)
O=C(NCCCN1CCC2(CC1)C(=O)NCN2c1ccccc1)c1ccc2ccccc2c1 | 81%
O=C(NCCN1CCC2(CC1)C(=O)NCN2c1ccccc1)c1cc(=O)c2cc(Br)ccc2o1 | 110%
O=C(NCCN1CCC2(CC1)C(=O)NCN2c1ccc(F)cc1)c1ccc2ccccc2c1 | 75.2%
O=C(NCCN1CCC2(CC1)C(=O)NCN2c1ccccc1)c1ncccc1F | 110%
O=C(NCCN1CCC2(CC1)C(=O)NCN2c1ccccc1)c1ncc[nH]1 | 62.9%
O=C(NCCN1CCC2(CC1)C(=O)NCN2c1ccc(F)cc1)c1cc2ccccc2[nH]1 | 32.3% (active)
Nc1cccc(Cl)c1C(=O)NCCN1CCC2(CC1)C(=O)NCN2c1ccccc1 | 92.9%
O=C(NCCCN1CCC2(CC1)C(=O)NCN2c1ccccc1)c1cnc2ccccc2c1 | 99%
